# Test results taken from the supplement of paper PMC11732987, “Enantioselective OTUD7B fragment discovery through chemoproteomics screening and high-throughput optimisation” (Communications Chemistry, 2025).
# Values without a mark were called inactive.
# Tests used:
# Assay in all cases: log2 ratio of Biotin-Ahx-Ub-VS probe labelling (fragment/DMSO); higher = less target engagement (more negative = stronger competition), active = hit call of the paper (q ≤ 0.05, log2 ratio ≤ -1)
# Details in all cases: compound concentration: 200 uM; treatment time: 3 h
# OTUD6B = target: T1, OTUD6B (UniProt Q8N6M0)
# T1 sequence (whole entry): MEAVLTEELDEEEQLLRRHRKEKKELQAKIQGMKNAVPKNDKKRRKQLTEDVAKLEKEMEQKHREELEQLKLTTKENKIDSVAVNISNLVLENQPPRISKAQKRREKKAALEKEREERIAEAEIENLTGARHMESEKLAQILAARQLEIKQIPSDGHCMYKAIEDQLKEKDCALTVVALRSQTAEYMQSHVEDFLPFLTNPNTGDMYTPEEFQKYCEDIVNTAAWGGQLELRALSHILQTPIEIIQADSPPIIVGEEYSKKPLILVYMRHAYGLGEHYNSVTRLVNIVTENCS
# Summary of the method: (§1)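 Labelling with Biotin-Ahx-Ub-VS (0.5 µM final, 1 h) followed a 3 h triplicate treatment of HEK293T lysate (495 µg per sample, Tris/CHAPS/IGEPAL buffer with protease inhibitors) with fragment at 200 µM or vehicle. Labelled DUBs were NeutrAvidin-enriched, digested with LysC and trypsin, and run by diaPASEF LC-MS/MS. The values, average log2 fragment/vehicle ratios by unpaired t-test, come from global-median-normalised Spectronaut label-free quantities. Proteins with ≥2 unique peptides were used.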
# OTUD7B = target: T2, OTUD7B (UniProt Q6GQQ9)
# T2 sequence (whole entry): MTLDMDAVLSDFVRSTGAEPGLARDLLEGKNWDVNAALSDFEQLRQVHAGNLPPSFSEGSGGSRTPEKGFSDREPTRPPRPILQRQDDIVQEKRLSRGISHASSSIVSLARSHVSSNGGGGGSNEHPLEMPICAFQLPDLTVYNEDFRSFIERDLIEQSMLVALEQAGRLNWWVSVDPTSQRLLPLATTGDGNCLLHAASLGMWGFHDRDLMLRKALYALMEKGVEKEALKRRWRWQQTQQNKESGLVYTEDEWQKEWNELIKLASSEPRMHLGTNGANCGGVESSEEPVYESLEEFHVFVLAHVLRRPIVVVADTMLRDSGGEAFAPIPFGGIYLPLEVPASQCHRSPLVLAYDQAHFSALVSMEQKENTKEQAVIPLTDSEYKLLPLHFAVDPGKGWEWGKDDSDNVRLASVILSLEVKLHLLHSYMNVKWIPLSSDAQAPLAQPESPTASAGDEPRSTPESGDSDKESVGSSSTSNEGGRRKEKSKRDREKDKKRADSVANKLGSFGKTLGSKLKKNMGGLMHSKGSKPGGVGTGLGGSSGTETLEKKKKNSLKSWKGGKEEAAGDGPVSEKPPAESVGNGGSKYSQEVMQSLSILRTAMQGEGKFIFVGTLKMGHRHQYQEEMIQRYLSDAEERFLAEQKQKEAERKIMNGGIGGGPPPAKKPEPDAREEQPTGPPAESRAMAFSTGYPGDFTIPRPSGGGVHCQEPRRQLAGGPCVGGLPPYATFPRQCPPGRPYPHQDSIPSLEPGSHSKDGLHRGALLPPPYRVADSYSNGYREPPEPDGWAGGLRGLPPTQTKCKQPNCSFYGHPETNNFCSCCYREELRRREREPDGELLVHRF
# Summary of the method: as §1
# PRPF8 = PRPF8 (UniProt Q6P2Q9)
# Summary of the method: as §1
# PSMD7 = target: T3, PSMD7 (UniProt P51665)
# T3 sequence (whole entry): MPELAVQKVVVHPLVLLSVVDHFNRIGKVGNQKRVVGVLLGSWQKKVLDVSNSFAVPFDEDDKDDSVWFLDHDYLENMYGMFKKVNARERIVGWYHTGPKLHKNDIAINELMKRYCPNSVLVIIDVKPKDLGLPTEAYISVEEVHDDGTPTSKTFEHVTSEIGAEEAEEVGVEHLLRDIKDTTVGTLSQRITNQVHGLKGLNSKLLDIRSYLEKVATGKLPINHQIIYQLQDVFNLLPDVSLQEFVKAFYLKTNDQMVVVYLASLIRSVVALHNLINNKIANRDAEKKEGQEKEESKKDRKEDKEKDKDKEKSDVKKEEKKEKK
# Summary of the method: as §1
# UCHL1 = UCHL1 (UniProt P09936)
# Chain of UCHL1 (P09936 whole entry, looked up): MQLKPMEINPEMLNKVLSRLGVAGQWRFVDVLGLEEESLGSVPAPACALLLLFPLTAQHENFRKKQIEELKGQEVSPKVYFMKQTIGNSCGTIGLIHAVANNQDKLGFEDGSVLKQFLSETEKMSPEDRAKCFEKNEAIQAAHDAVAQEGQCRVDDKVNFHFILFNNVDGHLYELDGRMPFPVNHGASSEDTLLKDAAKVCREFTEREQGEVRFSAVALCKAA
# Summary of the method: as §1
# UCHL3 = target: T4, UCHL3 (UniProt P15374)
# T4 sequence (whole entry): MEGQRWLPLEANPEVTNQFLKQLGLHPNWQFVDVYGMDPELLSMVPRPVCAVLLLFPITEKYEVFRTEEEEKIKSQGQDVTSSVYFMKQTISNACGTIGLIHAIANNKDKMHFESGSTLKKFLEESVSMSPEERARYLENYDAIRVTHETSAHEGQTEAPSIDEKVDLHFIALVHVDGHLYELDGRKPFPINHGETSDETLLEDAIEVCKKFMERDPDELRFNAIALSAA
# Summary of the method: as §1
# UCHL5 = target: T5, UCHL5 (UniProt Q9Y5K5)
# T5 sequence (whole entry): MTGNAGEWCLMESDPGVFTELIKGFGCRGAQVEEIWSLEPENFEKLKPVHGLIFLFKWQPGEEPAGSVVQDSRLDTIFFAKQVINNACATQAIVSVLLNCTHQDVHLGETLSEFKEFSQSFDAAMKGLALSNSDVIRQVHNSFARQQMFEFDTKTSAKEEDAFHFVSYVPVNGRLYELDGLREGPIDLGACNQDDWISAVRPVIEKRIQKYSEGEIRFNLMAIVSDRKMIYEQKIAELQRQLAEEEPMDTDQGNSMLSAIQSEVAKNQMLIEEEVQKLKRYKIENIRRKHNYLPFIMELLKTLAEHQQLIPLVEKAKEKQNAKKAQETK
# Summary of the method: as §1
# USP10 = USP10 (UniProt Q14694)
# Chain of USP10 (Q14694 whole entry): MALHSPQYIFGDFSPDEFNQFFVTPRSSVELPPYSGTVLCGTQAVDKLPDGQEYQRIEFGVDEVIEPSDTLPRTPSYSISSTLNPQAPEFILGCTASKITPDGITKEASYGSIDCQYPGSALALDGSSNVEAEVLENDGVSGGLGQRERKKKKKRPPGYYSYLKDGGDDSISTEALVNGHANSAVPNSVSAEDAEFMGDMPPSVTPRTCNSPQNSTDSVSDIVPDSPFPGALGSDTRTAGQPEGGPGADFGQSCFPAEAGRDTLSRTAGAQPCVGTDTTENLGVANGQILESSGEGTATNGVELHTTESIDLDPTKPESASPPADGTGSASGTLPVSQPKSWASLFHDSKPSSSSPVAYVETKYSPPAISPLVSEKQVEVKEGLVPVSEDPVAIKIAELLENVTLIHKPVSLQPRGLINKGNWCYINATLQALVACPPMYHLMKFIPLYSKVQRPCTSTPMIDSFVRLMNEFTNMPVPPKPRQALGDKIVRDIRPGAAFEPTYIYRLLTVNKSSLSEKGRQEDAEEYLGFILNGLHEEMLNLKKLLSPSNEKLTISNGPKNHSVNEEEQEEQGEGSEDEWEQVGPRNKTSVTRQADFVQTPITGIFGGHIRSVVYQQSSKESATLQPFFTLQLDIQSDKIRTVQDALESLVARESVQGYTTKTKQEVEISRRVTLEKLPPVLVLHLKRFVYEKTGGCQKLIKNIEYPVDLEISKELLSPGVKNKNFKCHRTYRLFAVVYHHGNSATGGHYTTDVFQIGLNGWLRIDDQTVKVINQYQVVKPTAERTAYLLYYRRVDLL
# Summary of the method: as §1
# USP15 = target: T6, USP15 (UniProt Q9Y4E8)
# T6 sequence (whole entry): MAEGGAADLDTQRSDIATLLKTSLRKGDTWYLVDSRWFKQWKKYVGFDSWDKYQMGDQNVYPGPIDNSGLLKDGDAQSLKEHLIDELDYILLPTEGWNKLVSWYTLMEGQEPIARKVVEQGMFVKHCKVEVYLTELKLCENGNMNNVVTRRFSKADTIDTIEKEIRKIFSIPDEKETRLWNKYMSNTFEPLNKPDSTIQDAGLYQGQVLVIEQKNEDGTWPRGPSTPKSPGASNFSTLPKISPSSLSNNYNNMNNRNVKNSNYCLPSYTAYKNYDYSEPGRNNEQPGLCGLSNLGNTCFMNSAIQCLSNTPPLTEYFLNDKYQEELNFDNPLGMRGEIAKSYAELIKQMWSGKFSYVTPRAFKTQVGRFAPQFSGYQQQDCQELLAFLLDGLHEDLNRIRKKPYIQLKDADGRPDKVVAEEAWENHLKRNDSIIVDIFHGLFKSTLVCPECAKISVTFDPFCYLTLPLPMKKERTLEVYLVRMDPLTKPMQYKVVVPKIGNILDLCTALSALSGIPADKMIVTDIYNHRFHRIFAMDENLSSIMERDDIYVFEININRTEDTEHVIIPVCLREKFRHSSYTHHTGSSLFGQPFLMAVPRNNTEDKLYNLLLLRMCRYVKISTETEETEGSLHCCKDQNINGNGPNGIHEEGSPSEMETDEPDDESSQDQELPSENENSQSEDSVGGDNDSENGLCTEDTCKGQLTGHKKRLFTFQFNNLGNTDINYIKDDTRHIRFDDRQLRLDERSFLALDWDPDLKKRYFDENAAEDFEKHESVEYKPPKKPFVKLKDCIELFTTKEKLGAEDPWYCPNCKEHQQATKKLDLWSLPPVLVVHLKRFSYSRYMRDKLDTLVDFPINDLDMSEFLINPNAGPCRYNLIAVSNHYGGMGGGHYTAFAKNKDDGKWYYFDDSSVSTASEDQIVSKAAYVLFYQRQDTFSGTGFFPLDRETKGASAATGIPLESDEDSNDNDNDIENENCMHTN
# Summary of the method: as §1
# USP16 = USP16 (UniProt Q9Y5T5)
# Chain of USP16 (Q9Y5T5 whole entry, looked up): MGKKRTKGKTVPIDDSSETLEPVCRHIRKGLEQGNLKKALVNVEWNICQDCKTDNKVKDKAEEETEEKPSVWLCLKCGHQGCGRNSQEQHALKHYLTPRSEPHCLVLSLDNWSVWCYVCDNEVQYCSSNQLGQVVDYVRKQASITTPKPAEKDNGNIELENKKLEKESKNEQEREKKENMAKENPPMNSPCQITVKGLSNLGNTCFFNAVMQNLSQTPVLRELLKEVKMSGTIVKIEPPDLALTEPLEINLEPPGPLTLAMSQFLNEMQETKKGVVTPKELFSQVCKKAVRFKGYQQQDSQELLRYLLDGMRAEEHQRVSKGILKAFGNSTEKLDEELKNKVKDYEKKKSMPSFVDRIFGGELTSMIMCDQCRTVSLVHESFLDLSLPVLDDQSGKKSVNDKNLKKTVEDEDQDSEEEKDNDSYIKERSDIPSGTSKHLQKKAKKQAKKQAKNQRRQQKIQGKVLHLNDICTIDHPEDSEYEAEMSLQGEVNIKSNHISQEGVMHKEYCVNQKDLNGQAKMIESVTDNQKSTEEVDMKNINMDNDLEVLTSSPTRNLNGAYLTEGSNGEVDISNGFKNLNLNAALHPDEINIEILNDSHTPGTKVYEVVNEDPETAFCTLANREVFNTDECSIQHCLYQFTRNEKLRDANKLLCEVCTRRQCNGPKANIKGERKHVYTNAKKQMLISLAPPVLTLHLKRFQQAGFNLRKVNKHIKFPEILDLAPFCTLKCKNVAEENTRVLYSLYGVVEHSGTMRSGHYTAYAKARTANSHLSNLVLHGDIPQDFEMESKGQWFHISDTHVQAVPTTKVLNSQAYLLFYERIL
# Summary of the method: as §1
smiles,measurement,setting,value
Cl.O=C(CCl)N1CCn2ncc(O)c2C1,log2 ratio of Biotin-Ahx-Ub-VS probe labelling,OTUD6B,-0.223
same,log2 ratio of Biotin-Ahx-Ub-VS probe labelling,OTUD7B,-1.54 (active)
same,log2 ratio of Biotin-Ahx-Ub-VS probe labelling,PRPF8,0.218
same,log2 ratio of Biotin-Ahx-Ub-VS probe labelling,PSMD7,-0.249
same,log2 ratio of Biotin-Ahx-Ub-VS probe labelling,UCHL1,-1.49 (active)
same,log2 ratio of Biotin-Ahx-Ub-VS probe labelling,UCHL3,-0.188
same,log2 ratio of Biotin-Ahx-Ub-VS probe labelling,UCHL5,-1.12 (active)
same,log2 ratio of Biotin-Ahx-Ub-VS probe labelling,USP10,-0.00467
same,log2 ratio of Biotin-Ahx-Ub-VS probe labelling,USP15,-0.99
same,log2 ratio of Biotin-Ahx-Ub-VS probe labelling,USP16,-0.0885
